Rows were chosen to be rich in hits. Some 12% of all compounds tested hit in one or more screens of this group.
HP1b binding inh = HP1-beta chromodomain-methylated histone interaction inhibition. P83916. AlphaScreen HP1-beta / biotin-H3K9me3 peptide binding. Potency, µM (doses to about 114 µM), without a hit: top-dose activity change, negative = inhibition, usual class: inhibitors. hit rate 0.56% among 390,000. AID 540317; also: nearly all actives have a fitted effect of over 70% in size
Target sequence (P83916 whole entry, looked up): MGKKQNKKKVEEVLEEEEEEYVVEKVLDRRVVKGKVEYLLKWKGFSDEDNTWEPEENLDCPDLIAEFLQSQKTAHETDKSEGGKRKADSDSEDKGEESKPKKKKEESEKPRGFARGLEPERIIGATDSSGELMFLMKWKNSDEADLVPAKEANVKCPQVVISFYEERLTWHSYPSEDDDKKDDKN
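HP1-beta protein (50 nM final) preincubated 30 min at room temperature with biotinylated H3(1-18)K9me3 peptide (50 nM) in PBS pH 7.4, 0.01% Tween-20, then compound added for 30 min. AlphaScreen streptavidin donor/nickel chelate acceptor beads (10 ug/mL final), 30 min dark, luminescence read.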
JMJD2A Tudor inh = inhibitors of human JMJD2A Tudor domain; O75164; AlphaScreen JMJD2A-Tudor / H3K4me3 peptide binding; hit rate 4.4% among 390,000; Potency, µM (series often up to 114 µM), for inactives: at the top dose activity change, negative = inhibition, usual class: inhibitors; AID 504339; also: % is scaled to controls: 0 for no effect and ±100 for the full control effect; nearly all actives have a fitted effect of over 50% in size
Sfp PPTase inh = inhibitors of Bacillus subtilis Sfp phosphopantetheinyl transferase | Q9F4F7 | Biochemical Sfp PPTase activity, qHTS | Potency, µM, for the others: largest response in the series, negative = inhibition, hits mostly inhibitors | hit rate 3.5% among 310,000 | AID 1490;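 also: the enzyme is Sfp with the accession as filed and its product quenches rhodamine fluorescence; 0% = enzyme reaction without inhibitor and -100% = no enzyme wells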
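Step 1, compound plus 15 nM Sfp-PPTase, 15 min, room temperature. Step 2, add rhodamine-CoA (5 uM) and BHQ-2-YbbR (12.5 uM). Step 3, read 525/598 nm fluorescence at 0 and 30 min.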
BAZ2B inh = inhibitors of human BAZ2B bromodomain; AlphaScreen BAZ2B-H3K14Ac peptide displacement; Potency, µM (series often up to 114 µM), for inactives: at the highest dose activity change, negative = inhibition, usual class: inhibitors; hit rate 4.4% among 360,000; also: % is scaled to controls: 0 for no effect and ±100 for the full control effect; nearly all actives have a fitted effect of over 60% in size
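AlphaScreen displacement: compounds (up to 110uM) incubated 30 min at room temperature with a preformed 50 nM BAZ2B/50 nM biotinylated H3K14Ac peptide complex in PBS pH 7.4 with Tween-20. Donor and acceptor beads at 10 ug/mL final added, 20 min light-protected before reading.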
G9a inh = blocks human histone lysine methyltransferase G9a; G9a H3K9 monomethylation, AlphaScreen, 2 h; Potency, µM (top dose mostly 102 µM), for the others: at the top dose activity, negative = inhibition, usual class: inhibitors; hit rate 8.8% among 350,000; Q96KQ7; AID 504332; also: % is scaled to controls: 0 for no effect and ±100 for the full control effect; nearly all actives have a fitted effect of over 75% in size
Target sequence (Q96KQ7 913-1193 limits assumed): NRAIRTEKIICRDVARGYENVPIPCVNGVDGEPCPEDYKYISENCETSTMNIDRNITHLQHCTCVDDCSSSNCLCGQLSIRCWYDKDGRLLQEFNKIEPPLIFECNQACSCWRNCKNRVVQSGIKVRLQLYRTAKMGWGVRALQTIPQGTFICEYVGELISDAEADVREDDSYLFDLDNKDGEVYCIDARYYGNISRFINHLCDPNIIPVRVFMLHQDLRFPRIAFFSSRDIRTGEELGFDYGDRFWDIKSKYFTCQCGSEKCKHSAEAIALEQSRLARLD
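AlphaScreen read-out: biotin-H3K9 peptide (500 nM) methylation by 20 nM enzyme with 20 uM SAM, 2 h at room temperature after 15 min compound preincubation; anti-monomethyl H3K9 antibody plus donor/acceptor beads, 10 min dark.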
L3MBTL1 block = blocks human L3MBTL1 | Q9Y468 | AlphaScreen L3MBTL1–H3K9me1 peptide binding | Potency, µM (top dose mostly 57.1 µM), for inactives: top-dose activity, negative = inhibition, most hits filed as inhibitors | hit rate 0.66% among 230,000; also: % is scaled to controls: 0 for no effect and ±100 for the full control effect; nearly all actives have a fitted effect of over 60% in size
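L3MBTL1 (50 nM) pre-complexed 30 min with biotinylated H3(1-15)K9me1 peptide (75 nM), then compounds added for 30 min at room temperature; AlphaScreen streptavidin donor/nickel chelate acceptor beads (10 ug/mL final) read after 30 min dark incubation.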
Active calls of the source: *; ? = inconclusive; · = no result given; ! = a repeat was not active; [ ] = another dose, or the depositor's remark. Calls follow the shape of the dose curve; as a rule, active = well fitted curve in the direction sought with a large enough effect; inconclusive = small, poorly fitted or top-dose-only effect, or another doubt; inactive = no such curve, though single readings can be large; an effect the other way counts as inactive or inconclusive. Potency is read from the fitted curve at half-maximal effect.

SMILES | HP1b binding inh | JMJD2A Tudor inh | Sfp PPTase inh | BAZ2B inh | G9a inh | L3MBTL1 block
Nc1nc(NCc2ccc(Cl)cc2Cl)c2[nH]cnc2n1 | 17.6% | -21.3% | · | · | · | ·
CCCCC[n+]1ccn(-c2nc3ccccc3nc2[N-]S(=O)(=O)c2ccc(C)cc2)c1 | 52.4% | 17.2% | 56.2µM* | -31.9% | 4.6% | -8.1%
Cc1nc(C)c(-c2ccc(SCC(=O)Nc3ccccc3)nn2)s1 | 32.5% | 8.3% | 16.4% | -1.4% | 79.4µM* | ·
CN(CC(=O)NCc1ccccc1)S(=O)(=O)c1ccc2[nH]c3c(c2c1)CCCC3 | 0.7% | ? | · | ? | ? | ·
O=C(O)c1ccccc1-c1ccccc1C(=O)NNc1ccccc1 | 59.9% | -14.8% | 6.2% | -5.3% | 8.91µM* | 7.2%
CCC(CC)c1nnc(NC(=O)CN2C(=O)c3ccccc3C2=O)s1 | 7.4% | -1.4% | -9.9% | -16.2% | 44.7µM* | 5.6%
OCc1ccccc1SSc1ccccc1CO | ? | 14.1µM* | · | · | · | ·
CCOc1ccc(NC(=O)c2ccc3[nH]c(C)cc(=O)c3c2)cc1 | 7.0% | 6.6% | · | -1.7% | ? | ·
COc1cc(CNc2ccc(N3CCN(C(C)=O)CC3)cc2)ccc1OCc1ccccc1 | 44.7µM* | 44.7µM* | -27.0% | 39.8µM* | 28.2µM* | -29.5%
C/C(CC(=O)NCc1ccccc1)=N\NC(N)=S | -16.0% | ? | 44.7µM* | -14.2% | 3.16µM* | ·
O=C(Nc1ccc(Cl)c(S(=O)(=O)N2CCCC2)c1)c1cc(=O)[nH]c2ccccc12 | 3.4% | ? | · | · | · | -1.7%
Cc1c(C)n(C)c2ccc(C(=O)Nc3cccc4ccccc34)cc12 | ? | ? | -11.4% | ? | 50.1µM* | -15.1%
Cc1cccc(C)c1NC(=O)CN1CCN(C(=O)CNC(=O)c2ccc(N3CCCC3=O)cc2)CC1 | 38.8% | -5.5% | · | 2.0% | 26.8%[12.7 µM] | -2.4%
O=C1ON=C(c2ccccc2)/C1=C/c1cccnc1 | 21.5% | -5.8% | 11.6% | -10.6% | 44.7µM* | 3.5%
Cc1cc(C(=O)O)ccc1-n1c(C)cc(C=C2C(=O)c3ccccc3C2=O)c1C | -15.5% | ? | -20.5% | -34.6% | 28.2µM* | ?
Cc1ccccc1-n1c(=O)n(Cc2ccccc2)c(=O)c2[nH]cnc21 | 12.1% | 0.4% | 2.1% | -1.3% | 20.7%[59 µM] | 0.5%
N/C(Cc1cccc2ccccc12)=N\OC(=O)c1ccc(Br)o1 | · | · | -14.9% | -33.5% | 44.7µM* | ·
C=CCn1c(SCc2csc(-c3ccc(Cl)cc3)n2)nnc1-c1ccccc1OC | 27.1% | -20.6% | -15.0% | 9.8% | 70.8µM* | -1.5%
COc1ccc(NC(=O)c2cccc(S(=O)(=O)NCc3ccco3)c2)c(OC)c1 | -0.6% | -22.8% | · | -8.4% | -22.0%[59 µM] | -5.7%
COC(=O)c1ccc(NC(=O)CSc2nc3ccc(OC)cc3[nH]2)cc1 | 4.3% | -2.4% | · | -3.5% | 6.3%[59 µM] | ·
COc1ccc(C)cc1S(=O)(=O)N1CCN(C(=O)c2ncoc2-c2ccccc2F)CC1 | 20.4% | 0.7% | 16.1% | -2.8% | -9.3% | ·
Nc1ccc(S(N)(=O)=O)cc1 | 22.4% | -15.1% | 21.3% | · | -17.4%[21.5 µM] | ·
CCCCSCCCNC(=O)c1cc(-c2cccnc2)nc2ccc(S(=O)(=O)N3CCC(C)CC3)cc12 | 26.3% | -7.7% | · | -1.1% | -4.0%[59 µM] | ·
Cn1c(=O)[nH]c(NC2CCCCC2)c([N+](=O)[O-])c1=O | 32.6% | -6.0% | 0.9% | -2.1% | 1.1%[59 µM] | 5.3%
CC1CCC2C(=O)N3C(CCC(C)[C@@H]3c3cccc(N4CCOCC4)c3)C(=O)N2C1c1cccc(Br)c1 (stereo not given in full) | · | · | -10.9% | · | · | ·
SMILES | HP1b binding inh | JMJD2A Tudor inh | Sfp PPTase inh | BAZ2B inh | G9a inh | L3MBTL1 block
C=CCN1CCc2c(cc(O)c(O)c2Br)[C@@H](c2ccccc2)C1 | 6.6% | ? | -14.5% | · | 8.91µM* | ·
CN(C)CCCNCCCNC(=O)/C(=N\O)c1ccccc1 | -4.1% | ? | 10.7% | -38.8% | 50.1µM* | ·
CC(=O)OC1C(=O)[C@@]2(C)C(O)CC3OC[C@]3(OC(C)=O)C2C(OC(=O)c2ccccc2)[C@]2(O)CC(OC(=O)C(O)C(NC(=O)c3ccccc3)c3ccccc3)C(C)=C1C2(C)C (stereo not given in full) | · | · | -43.5% | · | -10.1%[2.33 µM] | ·
Cc1cc(CN(C)C(=O)CC2C(=O)NCCN2Cc2c(F)cccc2Cl)n[nH]1 (stereo not given) | 23.9% | 9.0% | 50.1µM* | 33.0% | 39.8µM* | -1.7%
Cc1ccc(S(=O)(=O)N2CCOCC2)cc1NC(=O)COC(=O)/C=C/c1ccc(F)cc1 | 36.1% | -0.7% | · | · | · | 2.2%
O=C1/C(=C\c2cccc(O)c2O)SC(=S)N1Cc1ccccc1 | ? | 12.6µM* | 39.8µM* | 20µM* | 4.47µM* | -8.7%
COc1ccc(Cl)cc1C(=O)NNC(=O)C1COc2ccccc2O1 (stereo not given) | -9.7% | 22.4µM* | 10.8% | -11.6% | 6.2% | ·
CN(C)CCNS(=O)(=O)c1ccc(N2CCc3ccccc32)c([N+](=O)[O-])c1 | ? | ? | -11.0% | ? | 50.1µM* | ·
COc1ccc(N2N=NN(C(C)C)C2=C(Cl)c2nnnn2-c2ccc(OC)cc2)cc1 | 44.7% | -9.0% | · | · | · | ·
Cc1cc(N)ccc1N=Nc1c(C)n(C)n(-c2ccccc2)c1=O | 5.0% | ? | 6.7% | -8.6% | 17.5%[59 µM] | -5.4%
CCCc1c(OCCCOc2ccc(OCC(=O)O)cc2)ccc(CC=O)c1O | · | · | -11.0% | · | · | ·
COc1cccc(-n2c(C)c3c(OC)cccc(=O)c3c2C)c1 | -19.1% | ? | 50.1µM* | 56.2µM* | ? | -25.4%
Cc1ccc(S(=O)(=O)N2CCN(c3nc(-c4cccs4)nc4c3ncn4COC(=O)C(C)(C)C)CC2)cc1 | 30.0% | -16.3% | · | · | · | ·
CN(CC(=O)Nc1ccc(N2CCOCC2)cc1)C(=O)CCc1cc(C(C)(C)C)c(O)c(C(C)(C)C)c1 | -17.2% | ? | · | 50.1µM* | 0.1%[0.501 µM] | -12.2%
